{"source": "ChEMBL document CHEMBL1157539", "about": "“Thousands of chemical starting points for antimalarial lead identification” (Nature, 2010)", "format_in_all_cases": "functional", "key": {"Plasmodium falciparum [1]": {"tested_on": "Plasmodium falciparum", "experiment": "GSK_TCMDC: Inhibition of Plasmodium falciparum 3D7 in whole red blood cells, using parasite LDH activity as an index of growth. Test compounds present at 2uM"}, "Plasmodium falciparum [2]": {"tested_on": "Plasmodium falciparum", "experiment": "GSK_TCMDC: Inhibition of Plasmodium falciparum Dd2 in whole red blood cells, using parasite LDH activity as an index of growth. Test compounds present at 2uM"}, "HepG2": {"tested_on": "HepG2", "experiment": "GSK_TCMDC: Percent inhibition of human HepG2 cell line. Test compounds present at 10uM."}}, "data": [{"smiles": "COc1cc2nc(NCc3ccccc3)nc(NCc3ccccc3)c2cc1OC", "values": [{"measurement": "Inhibition", "setting": "Plasmodium falciparum [1]", "result": 100, "unit": "%"}, {"measurement": "Inhibition", "setting": "Plasmodium falciparum [2]", "result": 100, "unit": "%"}, {"measurement": "Inhibition", "setting": "HepG2", "result": 66, "unit": "%"}]}, {"smiles": "CCOC(=O)N1CCN(CCCNc2c3ccccc3nc3ccccc23)CC1.Cl", "values": [{"measurement": "Inhibition", "setting": "Plasmodium falciparum [1]", "result": 90, "unit": "%"}, {"measurement": "Inhibition", "setting": "Plasmodium falciparum [2]", "result": 20, "unit": "%"}, {"measurement": "Inhibition", "setting": "HepG2", "result": 5, "unit": "%"}]}, {"smiles": "CCN(CC)CCN(Cc1ccc(-c2ccc(C(F)(F)F)cc2)cc1)C(=O)c1ccc(-c2ccc(NC(=O)OC)cc2C)cc1", "values": [{"measurement": "Inhibition", "setting": "Plasmodium falciparum [1]", "result": 93, "unit": "%"}, {"measurement": "Inhibition", "setting": "Plasmodium falciparum [2]", "result": 42, "unit": "%"}, {"measurement": "Inhibition", "setting": "HepG2", "result": 66, "unit": "%"}]}, {"smiles": "Cc1cc(C=C2SC(=Nc3ccccc3)N(C3CCCC3)C2=O)c(C)n1-c1ccc(Cl)cc1", "values": [{"measurement": "Inhibition", "setting": "Plasmodium falciparum [1]", "result": 100, "unit": "%"}, {"measurement": "Inhibition", "setting": "Plasmodium falciparum [2]", "result": 70, "unit": "%"}, {"measurement": "Inhibition", "setting": "HepG2", "result": 0, "unit": "%"}]}, {"smiles": "COc1cc(NC(=O)c2sc(-c3ccc(Cl)cc3)cc2NC(=O)c2ccncc2)ccc1OCCN1CCCC1", "values": [{"measurement": "Inhibition", "setting": "Plasmodium falciparum [1]", "result": 100, "unit": "%"}, {"measurement": "Inhibition", "setting": "Plasmodium falciparum [2]", "result": 100, "unit": "%"}, {"measurement": "Inhibition", "setting": "HepG2", "result": 100, "unit": "%"}]}, {"smiles": "Cc1ccc(CNC(=O)[C@H](Cc2ccccc2)Nc2cc(C)nc(NCC3CCCCC3)n2)cc1.O=C(O)C(F)(F)F", "values": [{"measurement": "Inhibition", "setting": "Plasmodium falciparum [1]", "result": 100, "unit": "%"}, {"measurement": "Inhibition", "setting": "Plasmodium falciparum [2]", "result": 89, "unit": "%"}, {"measurement": "Inhibition", "setting": "HepG2", "result": 0, "unit": "%"}]}, {"smiles": "COc1ccc(-c2ncnc(C(F)(F)F)c2-c2ccc(Cl)cc2)c(O)c1", "values": [{"measurement": "Inhibition", "setting": "Plasmodium falciparum [1]", "result": 100, "unit": "%"}, {"measurement": "Inhibition", "setting": "Plasmodium falciparum [2]", "result": 22, "unit": "%"}, {"measurement": "Inhibition", "setting": "HepG2", "result": 1, "unit": "%"}]}, {"smiles": "O=C(Nc1ccc(O)c(-c2nc3ccccc3[nH]2)c1)c1ccc([N+](=O)[O-])cc1", "values": [{"measurement": "Inhibition", "setting": "Plasmodium falciparum [1]", "result": 97, "unit": "%"}, {"measurement": "Inhibition", "setting": "Plasmodium falciparum [2]", "result": 45, "unit": "%"}, {"measurement": "Inhibition", "setting": "HepG2", "result": 0, "unit": "%"}]}, {"smiles": "CC(C)Cn1ncc2c3c(N)nc(N)nc3ccc21", "values": [{"measurement": "Inhibition", "setting": "Plasmodium falciparum [1]", "result": 94, "unit": "%"}, {"measurement": "Inhibition", "setting": "Plasmodium falciparum [2]", "result": 73, "unit": "%"}, {"measurement": "Inhibition", "setting": "HepG2", "result": 63, "unit": "%"}]}, {"smiles": "N#Cc1ccc2[nH]c(-c3ccccc3)nc2c1", "values": [{"measurement": "Inhibition", "setting": "Plasmodium falciparum [1]", "result": 95, "unit": "%"}, {"measurement": "Inhibition", "setting": "Plasmodium falciparum [2]", "result": 1, "unit": "%"}, {"measurement": "Inhibition", "setting": "HepG2", "result": 7, "unit": "%"}]}, {"smiles": "CCn1c(CN2CCN(Cc3ccccc3)CC2)nc2cc(NC(=O)c3cccs3)ccc21", "values": [{"measurement": "Inhibition", "setting": "Plasmodium falciparum [1]", "result": 97, "unit": "%"}, {"measurement": "Inhibition", "setting": "Plasmodium falciparum [2]", "result": 95, "unit": "%"}, {"measurement": "Inhibition", "setting": "HepG2", "result": 0, "unit": "%"}]}, {"smiles": "Cl.NCCCCc1c(-c2ccc(Cl)c(Cl)c2)[nH]c2ccc(Cl)cc12", "values": [{"measurement": "Inhibition", "setting": "Plasmodium falciparum [1]", "result": 97, "unit": "%"}, {"measurement": "Inhibition", "setting": "Plasmodium falciparum [2]", "result": 20, "unit": "%"}, {"measurement": "Inhibition", "setting": "HepG2", "result": 33, "unit": "%"}]}, {"smiles": "CN(C)c1ccc(-c2ccc(C(=O)NC3CCN(Cc4ccccc4F)CC3)s2)cc1.O=C(O)C(F)(F)F", "values": [{"measurement": "Inhibition", "setting": "Plasmodium falciparum [1]", "result": 88, "unit": "%"}, {"measurement": "Inhibition", "setting": "Plasmodium falciparum [2]", "result": 19, "unit": "%"}, {"measurement": "Inhibition", "setting": "HepG2", "result": 30, "unit": "%"}]}, {"smiles": "O=C(Nc1ccc(-c2ccccc2)cc1)Nc1cccc(Cn2nc(Cl)c(N3CCNCC3)cc2=O)c1.O=C(O)C(F)(F)F", "values": [{"measurement": "Inhibition", "setting": "Plasmodium falciparum [1]", "result": 100, "unit": "%"}, {"measurement": "Inhibition", "setting": "Plasmodium falciparum [2]", "result": 79, "unit": "%"}, {"measurement": "Inhibition", "setting": "HepG2", "result": 15, "unit": "%"}]}, {"smiles": "Cn1cnc(CCNC(=O)c2ccc(-c3ccc(-c4nc5cc(C(F)(F)F)ccc5[nH]4)s3)cc2)c1", "values": [{"measurement": "Inhibition", "setting": "Plasmodium falciparum [1]", "result": 100, "unit": "%"}, {"measurement": "Inhibition", "setting": "Plasmodium falciparum [2]", "result": 99, "unit": "%"}, {"measurement": "Inhibition", "setting": "HepG2", "result": 75, "unit": "%"}]}, {"smiles": "COc1ccc(CN2CCCN(Cc3cccc(NC(=O)c4ccc5ccccc5c4)c3)CC2)cc1.O=C(O)C(F)(F)F", "values": [{"measurement": "Inhibition", "setting": "Plasmodium falciparum [1]", "result": 93, "unit": "%"}, {"measurement": "Inhibition", "setting": "Plasmodium falciparum [2]", "result": 11, "unit": "%"}, {"measurement": "Inhibition", "setting": "HepG2", "result": 27, "unit": "%"}]}, {"smiles": "O=C(c1ccc(-c2ccc(-c3nc4cc(C(F)(F)F)ccc4[nH]3)s2)cc1)N1CCCCC1CN1CCC(O)C1", "note": "(centres undefined)", "values": [{"measurement": "Inhibition", "setting": "Plasmodium falciparum [1]", "result": 92, "unit": "%"}, {"measurement": "Inhibition", "setting": "Plasmodium falciparum [2]", "result": 80, "unit": "%"}, {"measurement": "Inhibition", "setting": "HepG2", "result": 90, "unit": "%"}]}, {"smiles": "NCCc1cccc(-c2cnc3[nH]cc(-c4ccc(C(=O)O)cc4)c3c2)c1.O=C(O)C(F)(F)F", "values": [{"measurement": "Inhibition", "setting": "Plasmodium falciparum [1]", "result": 99, "unit": "%"}, {"measurement": "Inhibition", "setting": "Plasmodium falciparum [2]", "result": 98, "unit": "%"}, {"measurement": "Inhibition", "setting": "HepG2", "result": 4, "unit": "%"}]}, {"smiles": "O=C(C1CC1c1ccccc1)N(Cc1ccc(-c2ccc(CNCCc3ccccc3)cc2)cc1)C1CCNCC1.O=C(O)C(F)(F)F", "note": "(centres undefined)", "values": [{"measurement": "Inhibition", "setting": "Plasmodium falciparum [1]", "result": 96, "unit": "%"}, {"measurement": "Inhibition", "setting": "Plasmodium falciparum [2]", "result": 39, "unit": "%"}, {"measurement": "Inhibition", "setting": "HepG2", "result": 36, "unit": "%"}]}, {"smiles": "N=C(Nc1nc(-c2ccccn2)cc2ccccc12)c1cccc(Cl)c1", "values": [{"measurement": "Inhibition", "setting": "Plasmodium falciparum [1]", "result": 100, "unit": "%"}, {"measurement": "Inhibition", "setting": "Plasmodium falciparum [2]", "result": 99, "unit": "%"}, {"measurement": "Inhibition", "setting": "HepG2", "result": 54, "unit": "%"}]}, {"smiles": "CN1CCN(c2nc(NCCc3ccc(O)cc3)nc(NCc3ccccc3-c3ccc(C(F)(F)F)cc3)n2)CC1", "values": [{"measurement": "Inhibition", "setting": "Plasmodium falciparum [1]", "result": 90, "unit": "%"}, {"measurement": "Inhibition", "setting": "Plasmodium falciparum [2]", "result": 82, "unit": "%"}, {"measurement": "Inhibition", "setting": "HepG2", "result": 35, "unit": "%"}]}, {"smiles": "CCC(O)(C#Cc1c(C)nc(N)nc1N)CC", "values": [{"measurement": "Inhibition", "setting": "Plasmodium falciparum [1]", "result": 97, "unit": "%"}, {"measurement": "Inhibition", "setting": "Plasmodium falciparum [2]", "result": 0, "unit": "%"}, {"measurement": "Inhibition", "setting": "HepG2", "result": 63, "unit": "%"}]}, {"smiles": "Cc1cccc(C)c1C1CCN(CCCCNC(=O)c2cc3ccccc3[nH]2)CC1", "values": [{"measurement": "Inhibition", "setting": "Plasmodium falciparum [1]", "result": 90, "unit": "%"}, {"measurement": "Inhibition", "setting": "Plasmodium falciparum [2]", "result": 18, "unit": "%"}, {"measurement": "Inhibition", "setting": "HepG2", "result": 46, "unit": "%"}]}, {"smiles": "CN(C)CCOc1cc(NC(=O)Nc2ccc(-c3ccncc3)c3ccccc23)ccc1I", "values": [{"measurement": "Inhibition", "setting": "Plasmodium falciparum [1]", "result": 97, "unit": "%"}, {"measurement": "Inhibition", "setting": "Plasmodium falciparum [2]", "result": 46, "unit": "%"}, {"measurement": "Inhibition", "setting": "HepG2", "result": 35, "unit": "%"}]}, {"smiles": "Cc1noc(C)c1-c1ccc(C(=C2CCCCCCC2)c2ccc(O)cc2)cc1", "values": [{"measurement": "Inhibition", "setting": "Plasmodium falciparum [1]", "result": 83, "unit": "%"}, {"measurement": "Inhibition", "setting": "Plasmodium falciparum [2]", "result": 48, "unit": "%"}, {"measurement": "Inhibition", "setting": "HepG2", "result": 0, "unit": "%"}]}, {"smiles": "CC(Nc1ccc2c(c1)CCC2)C(=O)Nc1cc(C(F)(F)F)ccc1N1CCOCC1", "note": "(centres undefined)", "values": [{"measurement": "Inhibition", "setting": "Plasmodium falciparum [1]", "result": 100, "unit": "%"}, {"measurement": "Inhibition", "setting": "Plasmodium falciparum [2]", "result": 100, "unit": "%"}, {"measurement": "Inhibition", "setting": "HepG2", "result": 0, "unit": "%"}]}, {"smiles": "Cc1cc(C(=O)Nc2ccc3c(c2)CCN3C2CCN(Cc3ccc4nsnc4c3)C2)no1", "note": "(centres undefined)", "values": [{"measurement": "Inhibition", "setting": "Plasmodium falciparum [1]", "result": 90, "unit": "%"}, {"measurement": "Inhibition", "setting": "Plasmodium falciparum [2]", "result": 94, "unit": "%"}, {"measurement": "Inhibition", "setting": "HepG2", "result": 0, "unit": "%"}]}, {"smiles": "CCN(CC)CCN(Cc1ccc(-c2ccc(C(F)(F)F)cc2)cc1)C(=O)Cn1c(CCc2cccc(F)c2F)nc(=O)c2ccccc21.O=C(O)C(O)C(O)C(=O)O", "values": [{"measurement": "Inhibition", "setting": "Plasmodium falciparum [1]", "result": 97, "unit": "%"}, {"measurement": "Inhibition", "setting": "Plasmodium falciparum [2]", "result": 60, "unit": "%"}, {"measurement": "Inhibition", "setting": "HepG2", "result": 49, "unit": "%"}]}]}
